Test results taken from PubChem BioAssay (NCI).
Compounds without any hit were thinned out: in the full panel of roughly 83,000, 20% have a hit.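 Plates (96-well) were seeded with cells, treated with compound at one concentration, and incubated for 48 hours before percent growth was determined.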 Calls of active or inactive are those of the source.

The compounds below were run on CCRF-CEM leukemia (assay: NCI-60 one-dose screen, 48 h (100 = growth as untreated, 0 = no growth, -100 = all killed)). Conditions: 10 µM unless noted.
Description: Growth inhibition of the CCRF-CEM human tumor cell line is measured as a screen for anti-cancer activity. Cells are grown in 96 well plates and exposed to the test compound for 48 hours. Compounds are tested at a single concentration, which is 10^-5 M for most compounds. The reported endpoint is percent growth (GI% or GIPRCNT), where numbers from 0 - 100% represent growth inhibition, and numbers from -100% - 0 represent cell death. For example, a value of 40 represents 60% growth inhibition. A value of 0 means no net growth occurred over the course of the experiment. A value of -40 indicates 40% of cells at the beginning of the experiment died by the end of the experiment. A value of -100 means all cells are dead at the end of the experiment.
NCI-60 Human Tumor Cell Lines Screen was performed using the standard one-dose NCI protocol, which is described in more detail at https://dtp.cancer.gov/discovery_development/nci-60/default.htm.
Compounds with GIPRCNT values below 10 were considered active. Activity score was based on GIPRCNT using the following formula: […]
Score is 0 for GIPRCNT values of 100 or above, 50 for GIPRCNT values of 0, and 100 for GIPRCNT values of -100.
In the case of `NC(=O)C1=C[C@H]2[C@H]3C=C[C@@]2(O)C(=O)O[C@@H]3O1`, the growth is reported as 26.9% (inactive). For `O=C(Nc1ccc(-n2ccc3c(NC(=O)c4ccccc4)ncnc32)cc1)Nc1cccc(Cl)c1Cl`, the growth was 16.5% (inactive). With `Cc1ccc(N(CC2=NCCN2)c2cccc(O)c2)cc1` the growth was 98.5% (inactive). With `Cc1cc(NC(=O)c2cccc(C(F)(F)F)c2)ccc1-n1ccc2c(NC(=O)c3ccccc3)nccc21` the growth was 88.3% (inactive). For `CC(C)(c1ccc(OCC(O)CNCc2ccco2)cc1)c1ccc(OCC(O)CNCc2ccco2)cc1` (stereo not given), the growth was 72.9% (inactive). In the case of `CSc1ccc(C(=O)C[n+]2cccc(C)c2)cc1`, the growth is reported as 99.8% (inactive). With `CC(=O)c1ccc2c(c1)C1C=CCC1[C@H](c1cc3c(cc1Br)OCO3)N2` (stereo not given in full) the growth was 4.69% (active). In the case of `COc1ccc(/C=C2\CS(=O)(=O)C/C(=C\c3ccc(OC)cc3)C2=O)cc1`, the growth is reported as -0.95% (active). In the case of `CCCC(=O)Oc1ccc(/C(=C(\C)c2ccc(Cl)cc2)c2ccc(OCCN(CC)CC)cc2)cc1`, the growth is reported as -18.6% (active). With `O=C(Nc1ccc(-n2ccc3c(NC(=O)c4ccccc4)ncnc32)cc1)c1cccc(C(F)(F)F)c1` the growth was 28.2% (inactive). For `COc1ccc(Cl)cc1NC(=O)c1cc2c(n1C)-c1nc(NC(=O)C(C)(C)C)sc1CC2`, the growth was 98.5% (inactive). For `COc1ccc(Cl)cc1NC(=O)c1cc2c([nH]1)-c1nc(N)sc1CCC2`, the growth was 86.7% (inactive). With `O=C(NCCNc1nccc(-c2c(-c3cccc(O)c3)nc3sccn23)n1)c1ccccc1` the growth was 47.3% (inactive). For `O=C(Cn1c2ccccc2c2ccncc21)N/N=C/c1cc(O)c(O)c(O)c1`, the growth was 112% (inactive). In the case of `NC(N)=N/N=C/c1ccc([N+](=O)[O-])cc1`, the growth is reported as 112% (inactive). For `NC(CSC(c1ccccc1)(c1ccccc1)c1ccc(F)cc1)C(=O)O` (stereo not given), the growth was 11.1% (inactive). In the case of `COc1ccc(-c2nn(-c3cccc(Cl)c3)cc2-c2cc(-c3ccc(Br)cc3)[nH]c(=O)c2C#N)cc1`, the growth is reported as 75.4% (inactive). With `CCOC(=O)C1CSC(C)(C(=O)OCC)N1` (stereo not given) the growth was 103% (inactive). In the case of `CCCCCCCCCCCC(=O)OCCNC(=O)C[n+]1ccccc1`, the growth is reported as 98.1% (inactive). With `COc1cc(Nc2ncccc2C(=O)Nc2nc3ccc(F)cc3s2)cc(OC)c1OC` the growth was 29.7% (inactive). In the case of `S=c1[nH]nc(Cn2c3ccccc3c3ccncc32)o1`, the growth is reported as 84.6% (inactive). With `COc1ccccc1C(OC(C)=O)OC(C)=O` the growth was 113% (inactive). With `CCn1c(SCC(=O)c2ccc(Br)cc2)nnc1-c1cc2c([nH]c3ccccc32)c(-c2cccc(O)c2)n1` the growth was 78.5% (inactive). In the case of `CC(=O)Nc1ccc([I+]c2ccc([N+](=O)[O-])cc2)cc1`, the growth is reported as 89.2% (inactive). With `CN(C)c1ccc(/C=N/N=C(N)N)cc1` the growth was 104% (inactive). For `Nc1ccc(S(=O)(=O)Nc2ccnn2-c2ccccc2)cc1`, the growth was 107% (inactive). For `CCOC(=O)C1=C(N)Oc2cc(OC)ccc2C1c1ccc(F)c(F)c1` (stereo not given), the growth was 20.4% (inactive). In the case of `COc1ccc(Cn2cc3c(c2-c2cc(OC)c(OC)c(OC)c2)CCc2c(CO)noc2-3)cc1`, the growth is reported as 19.6% (inactive). In the case of `NC(CCCC(N)C(=O)c1ccccc1)C(=O)O` (stereo not given), the growth is reported as 111% (inactive). `CC(=O)CC/C=C(\C)[C@H](O)[C@H](C)C(=O)O[C@H]1C[C@H](C)C=C2C=C[C@@]3(C)O[C@@H](O)CC(=O)[C@]3(C)[C@H]21` was tested, and the growth was 4.28% (active). `Fc1ccc(Nc2ncnc3ccc(-c4cn[nH]c4)cc23)cc1Cl` was tested, and the growth was 75.3% (inactive). `O=C(Nc1ccc(F)cc1)Nc1ccc(Br)c(C(F)(F)F)c1` was tested, and the growth was 6.73% (active). In the case of `Cc1ccc2c(c1)Nc1ccc(C)cc1C2(C)C`, the growth is reported as 92.8% (inactive). `Nc1ncnc2c1c(-c1ccc(Oc3ccccc3)cc1)nn2C[C@H]1SSC[C@H]1O` was tested, and the growth was 11.1% (inactive). `CC[C@H]1[C@@H]2C=C[C@@H]3[C@H]4C/C=C\C(=O)NCCC[C@@H]5NC(=O)/C(=C(O)/C=C/[C@@H]4C[C@@H]3[C@H]2C[C@H]1C)C5=O` was tested, and the growth was -17% (active). `O=C(NC(=S)Nc1ccc(Cl)cc1)c1ccccc1` was tested, and the growth was 102% (inactive). `CC1(C)Cc2c(Br)c(Br)c(Br)c(OCC(O)CN3CCN(c4ccccn4)CC3)c2O1` (stereo not given) was tested, and the growth was -14.3% (active). For `COc1ccc(/C=C/C(=O)c2ccc(-n3cc(CN4CCN(c5cc6c(cc5F)c(=O)c(C(=O)O)cn6C5CC5)CC4)nn3)cc2)cc1OC`, the growth was 3.05% (active). `CC1CCC(C(C)C)C(NN)C1` (stereo not given) was tested, and the growth was 89.5% (inactive). With `O=C(Nc1ccc(-n2ccc3c(NC(=O)c4ccccc4)nccc32)cc1)Nc1cccc(C(F)(F)F)c1` the growth was 13.8% (inactive).
